# Experimental data published in PubChem BioAssay (NCATS).
# Unmarked numbers belong to inactive results. Inconclusive results are not listed. Entries that show only a call come without a potency. Calls of active or inactive are those of the source. Unless noted, calls come from the whole dose curve; as a rule, active = well fitted curve in the direction sought with a large enough effect; inconclusive = small, poorly fitted or top-dose-only effect, or another doubt; inactive = no such curve, though single readings can be large; an effect the other way counts as inactive or inconclusive.
# What was measured:
# [1] = Cellular Toxicity (caspase-3) HepG2 (AID 654);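 note: cells exposed to compound for 16 hours before reading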
# Summary of the method: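 HepG2 cells (1500/well) in complete medium were treated with compounds for 16 hr at 37 °C. Caspase-3/7 activity was then read as luminescence from peptide-aminoluciferin cleavage. AC50 came from Hill fits, normalized to DMSO and 100 uM tamoxifen.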
# [2] = Cellular Toxicity (caspase-3) Jurkat (AID 655); details: Jurkat caspase-3 activation, luminescence; caspase-3 activation: at 92.2 µM (top of the series), DMSO = 0%, tamoxifen = 100%;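 note: cells exposed to compound for 16 h at 37 °C before reading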
# Summary of the method: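 5000 Jurkat cells/well; compound 16 hr, 37 °C; Caspase-Glo 3/7 added, 20 min RT; luminescence read. Norm: DMSO = 0%, tamoxifen 100 uM = 100%. AC50, Hill model.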
# [3] = Cellular Toxicity (caspase-3) HUV-EC-C (AID 656)
# Summary of the method: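 qHTS; HUV-EC-C, 1000 cells/well; 5 hr settle, 16 hr cmpd, 37°C; Caspase-Glo 3/7, 20 min RT; luminescence. Norm: DMSO = 0%, tamoxifen 100 uM = 100%. Hill-fit AC50.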
# [4] = Cellular Toxicity (caspase-3) SHSY5Y (AID 657)
# Summary of the method: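 qHTS, SH-SY5Y, 1500 cells/well, 5 h pre-incubation 37 °C; compound 16 h 37 °C; Caspase-Glo 3/7 1 h RT; luminescence. Norm.: DMSO = 0, 10 uM staurosporine = 100%. Hill fit → AC50.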
# [5] = Cellular Toxicity (caspase-3) BJ (AID 658); details: Potency: caspase-3 activation
# Summary of the method: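 Readout: Caspase-Glo 3/7 luminescence increase in BJ cells after 16 hr treatment at 37 °C. Staurosporine and tamoxifen served as positive controls; AC50 values came from Hill modelling of data normalized to DMSO and 10 uM staurosporine.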
# [6] = Cellular Toxicity (caspase-3) MRC-5 (AID 659)
# Summary of the method: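 Concentration-dependent caspase 3/7 activation is measured in human normal lung fibroblasts (MRC-5) following 16-hour treatment. AC50 values come from standard Hill-equation modeling of luminescence normalized to DMSO and 10 uM staurosporine.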
# [7] = Cellular Toxicity (caspase-3) Mesangial (AID 660);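 note: cells exposed to compound for 16 h before the caspase read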
# Summary of the method: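 Human renal glomerular mesangial cells (1000/well) were treated with compounds for 16 h at 37 °C in complete medium, then caspase 3/7 activity was read by Caspase-Glo luminescence. Data were normalized to DMSO and 100 uM tamoxifen; AC50 from Hill fits.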
# [8] = Cellular Toxicity (caspase-3) SK-N-SH (AID 661)
# Summary of the method: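 SK-N-SH human neuroblastoma cells (1500/well) were treated with compounds for 16 hr at 37 °C in complete medium; caspase 3/7 activity was read by Caspase-Glo luminescence. AC50 came from Hill fits of data normalized to DMSO and 10 uM staurosporine.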
# [9] = molecular target: Estrogen receptor (Homo sapiens) (UniProt P03372); assay: qHTS assay for small molecule antagonists of estrogen receptor alpha signaling (AID 588513; active = well fitted curve in the direction sought with a large enough effect in the signal ratio, with a control signal flat, not every such curve was filed as active; the % refers to the signal ratio)
# Summary of the method: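 Fluorescence from CCF4 substrate after 2 h at room temperature gave reporter activity; cells had been exposed to compound and 0.5nM 17-beta-estradiol for 18 h at 37 C. Hill-equation fitting yielded IC50 and maximal response.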
# [10] = molecular target: Glucocorticoid receptor (Homo sapiens) (UniProt P04150); assay: qHTS assay for small molecule agonists of glucocorticoid receptor signaling (AID 588532; active = well fitted curve in the direction sought with a large enough effect in the signal ratio, with a control signal flat; the % refers to the signal ratio); details: HeLa MMTV-bla, beta-lactamase ratio, agonist, 18 h; hits give high values; percent of dexamethasone control, DMSO zero
# Summary of the method: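 Using MMTV-bla HeLa cells in medium with 1% stripped FBS and 25 mM HEPES, compounds were titrated and incubated overnight-length (18 h). Beta-lactamase cleavage of CCF4 was quantified by dual-emission fluorescence.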
# [11] = molecular target: Glucocorticoid receptor (Homo sapiens) (UniProt P04150); assay: qHTS assay for small molecule antagonists of glucocorticoid receptor signaling (AID 588533; active = well fitted inhibition curve with a large enough effect in the signal ratio, with a control signal flat, not every such curve was filed as active; the % refers to the signal ratio;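 note: cells stimulated with 2 nM dexamethasone as agonist; potency is the fitted concentration of half-maximal effect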)
# Summary of the method: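 Antagonist-mode qHTS: compound titrations added to GRE-bla HeLa cells, then dexamethasone 2 nM final; 18 h, 37 C. CCF4 FRET fluorescence normalized to dexamethasone and DMSO; IC50 from Hill fit.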
# [12] = molecular target: Thyroid hormone receptor beta (Homo sapiens) (UniProt P10828); assay: qHTS assay for small molecule antagonists of thyroid hormone receptor beta signaling (AID 588547; active = well fitted inhibition curve with a large enough effect in the signal ratio, with a control signal flat, not every such curve was filed as active; the % refers to the signal ratio;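 note: cells stimulated with 0.4 nM T3 agonist during compound exposure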); details: TR-UAS-bla HEK293, beta-lactamase ratio, antagonist mode, 18 h
# Summary of the method: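 Inhibition of T3-driven (0.4nM final) beta-lactamase reporter activity was measured over 0.59 nM to 92 uM compound after 18 h at 37 C. The cells were GripTite HEK293 TR-UAS-bla in charcoal/dextran-stripped serum, with CCF4 ratio read-out and IC50 from Hill fits.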
# [13] = molecular target: Voltage-gated inwardly rectifying potassium channel KCNH2 (Homo sapiens) (UniProt Q12809); assay: qHTS Assay for Small Molecule Inhibitors of the Human hERG Channel Activity (AID 588834);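 note: top concentration of the series differs between compounds; lower thallium flux fluorescence means stronger hERG block; nearly all actives have a fitted effect of over 50% in size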
# Summary of the method: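 hERG-BacMam U2OS, 2000 cells/well; 0.7X FluxOR loading 1 hr RT dark; cpd ~10 min 37 °C; stim buffer; FDSS fluorescence 2 min @ 1 s; AC50 Hill fit.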
# [14] = qHTS assay for small molecule activators of the p53 signaling pathway (AID 651743; active = well fitted activation curve with a large enough effect in the signal ratio, not every such curve was filed as active; the % refers to the signal ratio); details: HCT-116 p53RE-bla, beta-lactamase FRET ratio, 16 h; activation: hits give high values
# Summary of the method: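 Screen for p53 pathway agonists uses stably transfected p53RE-bla HCT-116 cells, 4,000 per well, treated 16 h at 37 C with compounds in DMSO.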
# [15] = qHTS assay for small molecule activators of the nuclear factor-kappa B (NF-kB) signaling pathway (AID 651749; active = well fitted activation curve with a large enough effect in the signal ratio; the % refers to the signal ratio); details: NF-kB-bla ME-180 cells, beta-lactamase FRET ratio, 16 h; hits give high values
# Summary of the method: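 Stably transfected ME-180 line; NF-kB response element upstream of beta-lactamase. Treatment: compound or DMSO, 16 hr. Detection: fluorescent FRET substrate.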
# [16] = qHTS assay for small molecule disruptors of the mitochondrial membrane potential - 1 hr assay (AID 651754; calls by dose curve; note: potency is the fitted concentration of half-maximal effect; nearly all actives have a fitted effect of over 35% in size)
# Summary of the method: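 HepG2 cells, attached overnight at 37C, were exposed to compound or DMSO vehicle for 1 hr at 37C, 5% CO2, then stained with Mito-MPS dye for 30 min. Red aggregate versus green monomer fluorescence reports membrane potential.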
# [17] = qHTS assay to identify small molecules that stimulate interleukin-8 (IL-8) secretion (AID 651758; active = well fitted activation curve with a large enough effect in the signal ratio; the % refers to the signal ratio)
# Summary of the method: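 Secreted IL-8 measured by TR-FRET sandwich (cryptate and XL665 antibodies) from THP-1 cells exposed to compound overnight (16 hrs, 37 C).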
# [18] = qHTS assay for environmental chemicals that activate the Aryl hydrocarbon Receptor (AhR) signaling pathway (AID 651777); details: 1A2-DRE human hepatoma cells, luciferase, 24 h; activation: hits give high values; note: potency is the fitted concentration of half-maximal effect; nearly all actives have a fitted effect of over 15% in size
# Summary of the method: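 Following a 24 hr incubation with test chemicals at 37 C and 5% CO2, 1A2-DRE human hepatoma cells received One-Glo reagent; after 30 min at room temperature, luciferase output reflected CYP1A2 induction via AhR.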
# [19] = molecular target: Peroxisome proliferator-activated receptor alpha (Homo sapiens) (UniProt Q07869); assay: qHTS assay for small molecule agonists of the peroxisome proliferator-activated receptor alpha (PPARalpha) signaling pathway (AID 651778); details: PathHunter PPARalpha complementation, chemiluminescence, 6 h; max response: hits give high values
# Summary of the method: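 Chemiluminescence from complemented enzyme reported PPARalpha activation in cells after 6 hr of compound treatment at 37 C. The detection reagent was incubated for 60 min at room temperature, and compounds were scored as agonists.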
# [20] = molecular target: Nuclear receptor ROR-gamma (Homo sapiens) (UniProt P51449); assay: qHTS assay for small molecule antagonists of the retinoid-related orphan receptor gamma (ROR-gamma) signaling pathway (AID 651802); note: nearly all actives have a fitted effect of over 60% in size
# Summary of the method: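 CHO cells carrying TET-inducible ROR-gamma and an ROR response element–luciferase reporter were exposed to compound, then induced with doxycycline. After 16hr at 37C, luminescence was read; lower signal indicates antagonism.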
# Chain of Glucocorticoid receptor (Homo sapiens) (P04150 whole entry, looked up): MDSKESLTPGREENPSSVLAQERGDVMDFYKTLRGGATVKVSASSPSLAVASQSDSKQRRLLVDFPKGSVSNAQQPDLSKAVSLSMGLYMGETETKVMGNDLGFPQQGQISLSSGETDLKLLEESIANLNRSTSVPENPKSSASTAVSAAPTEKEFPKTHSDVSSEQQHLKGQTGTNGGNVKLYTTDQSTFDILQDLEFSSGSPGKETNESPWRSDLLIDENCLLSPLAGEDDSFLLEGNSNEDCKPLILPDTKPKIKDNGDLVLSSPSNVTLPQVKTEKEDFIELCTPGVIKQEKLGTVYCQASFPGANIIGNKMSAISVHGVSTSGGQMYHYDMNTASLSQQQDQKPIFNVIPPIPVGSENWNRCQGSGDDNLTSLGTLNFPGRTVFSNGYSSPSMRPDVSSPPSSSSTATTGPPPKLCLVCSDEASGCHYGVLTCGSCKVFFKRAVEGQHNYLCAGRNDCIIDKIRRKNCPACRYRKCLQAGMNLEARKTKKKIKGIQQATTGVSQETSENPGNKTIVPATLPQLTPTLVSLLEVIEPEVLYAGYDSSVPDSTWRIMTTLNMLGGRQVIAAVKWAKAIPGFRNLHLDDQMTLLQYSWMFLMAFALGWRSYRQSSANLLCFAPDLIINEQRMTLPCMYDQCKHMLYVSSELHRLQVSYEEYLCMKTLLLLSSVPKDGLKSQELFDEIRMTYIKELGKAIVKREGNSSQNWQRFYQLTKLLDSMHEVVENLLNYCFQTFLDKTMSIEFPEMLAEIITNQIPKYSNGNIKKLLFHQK
# Chain of Estrogen receptor (Homo sapiens) (P03372 whole entry, looked up): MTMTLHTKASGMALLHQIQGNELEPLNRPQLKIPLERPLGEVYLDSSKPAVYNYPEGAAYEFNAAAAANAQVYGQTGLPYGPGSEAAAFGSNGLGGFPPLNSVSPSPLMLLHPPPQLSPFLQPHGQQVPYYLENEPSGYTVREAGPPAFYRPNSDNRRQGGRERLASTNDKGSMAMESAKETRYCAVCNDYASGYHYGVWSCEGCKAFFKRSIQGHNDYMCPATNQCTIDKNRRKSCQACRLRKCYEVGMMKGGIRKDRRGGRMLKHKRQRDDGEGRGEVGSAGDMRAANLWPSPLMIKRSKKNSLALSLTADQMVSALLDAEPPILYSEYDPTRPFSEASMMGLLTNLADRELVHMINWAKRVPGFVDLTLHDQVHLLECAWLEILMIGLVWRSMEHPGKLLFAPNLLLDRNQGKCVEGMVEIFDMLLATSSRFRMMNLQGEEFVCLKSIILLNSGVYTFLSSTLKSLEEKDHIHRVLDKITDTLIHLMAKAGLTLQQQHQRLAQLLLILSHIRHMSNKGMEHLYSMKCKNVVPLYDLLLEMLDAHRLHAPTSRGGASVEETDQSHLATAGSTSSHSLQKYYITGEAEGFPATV
# Chain of Thyroid hormone receptor beta (Homo sapiens) (P10828 whole entry, looked up): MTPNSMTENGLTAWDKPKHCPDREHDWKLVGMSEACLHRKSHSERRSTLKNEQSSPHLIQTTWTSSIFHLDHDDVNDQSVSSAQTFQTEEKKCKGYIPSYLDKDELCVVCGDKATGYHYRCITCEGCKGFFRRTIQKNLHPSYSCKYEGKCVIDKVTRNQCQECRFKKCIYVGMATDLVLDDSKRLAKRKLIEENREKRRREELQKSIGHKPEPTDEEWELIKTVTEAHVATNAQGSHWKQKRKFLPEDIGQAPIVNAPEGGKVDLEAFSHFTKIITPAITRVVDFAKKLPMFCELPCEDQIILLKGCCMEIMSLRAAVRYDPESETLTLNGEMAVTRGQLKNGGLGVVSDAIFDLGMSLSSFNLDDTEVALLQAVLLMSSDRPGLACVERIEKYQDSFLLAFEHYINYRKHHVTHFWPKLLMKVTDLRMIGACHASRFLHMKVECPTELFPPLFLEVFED
# Chain of Peroxisome proliferator-activated receptor alpha (Homo sapiens) (Q07869 whole entry, looked up): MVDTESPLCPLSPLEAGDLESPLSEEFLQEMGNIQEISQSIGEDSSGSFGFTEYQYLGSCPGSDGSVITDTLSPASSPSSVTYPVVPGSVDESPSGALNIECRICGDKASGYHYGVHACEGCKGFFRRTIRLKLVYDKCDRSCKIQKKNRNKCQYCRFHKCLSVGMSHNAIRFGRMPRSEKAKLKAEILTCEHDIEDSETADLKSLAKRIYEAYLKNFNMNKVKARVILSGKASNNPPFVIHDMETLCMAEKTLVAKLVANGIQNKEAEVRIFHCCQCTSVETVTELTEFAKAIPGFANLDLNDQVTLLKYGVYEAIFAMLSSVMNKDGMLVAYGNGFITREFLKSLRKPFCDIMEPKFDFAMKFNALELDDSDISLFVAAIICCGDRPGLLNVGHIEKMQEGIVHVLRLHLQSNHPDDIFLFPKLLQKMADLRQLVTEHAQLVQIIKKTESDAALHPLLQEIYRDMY
# Chain of Voltage-gated inwardly rectifying potassium channel KCNH2 (Homo sapiens) (Q12809 whole entry, looked up): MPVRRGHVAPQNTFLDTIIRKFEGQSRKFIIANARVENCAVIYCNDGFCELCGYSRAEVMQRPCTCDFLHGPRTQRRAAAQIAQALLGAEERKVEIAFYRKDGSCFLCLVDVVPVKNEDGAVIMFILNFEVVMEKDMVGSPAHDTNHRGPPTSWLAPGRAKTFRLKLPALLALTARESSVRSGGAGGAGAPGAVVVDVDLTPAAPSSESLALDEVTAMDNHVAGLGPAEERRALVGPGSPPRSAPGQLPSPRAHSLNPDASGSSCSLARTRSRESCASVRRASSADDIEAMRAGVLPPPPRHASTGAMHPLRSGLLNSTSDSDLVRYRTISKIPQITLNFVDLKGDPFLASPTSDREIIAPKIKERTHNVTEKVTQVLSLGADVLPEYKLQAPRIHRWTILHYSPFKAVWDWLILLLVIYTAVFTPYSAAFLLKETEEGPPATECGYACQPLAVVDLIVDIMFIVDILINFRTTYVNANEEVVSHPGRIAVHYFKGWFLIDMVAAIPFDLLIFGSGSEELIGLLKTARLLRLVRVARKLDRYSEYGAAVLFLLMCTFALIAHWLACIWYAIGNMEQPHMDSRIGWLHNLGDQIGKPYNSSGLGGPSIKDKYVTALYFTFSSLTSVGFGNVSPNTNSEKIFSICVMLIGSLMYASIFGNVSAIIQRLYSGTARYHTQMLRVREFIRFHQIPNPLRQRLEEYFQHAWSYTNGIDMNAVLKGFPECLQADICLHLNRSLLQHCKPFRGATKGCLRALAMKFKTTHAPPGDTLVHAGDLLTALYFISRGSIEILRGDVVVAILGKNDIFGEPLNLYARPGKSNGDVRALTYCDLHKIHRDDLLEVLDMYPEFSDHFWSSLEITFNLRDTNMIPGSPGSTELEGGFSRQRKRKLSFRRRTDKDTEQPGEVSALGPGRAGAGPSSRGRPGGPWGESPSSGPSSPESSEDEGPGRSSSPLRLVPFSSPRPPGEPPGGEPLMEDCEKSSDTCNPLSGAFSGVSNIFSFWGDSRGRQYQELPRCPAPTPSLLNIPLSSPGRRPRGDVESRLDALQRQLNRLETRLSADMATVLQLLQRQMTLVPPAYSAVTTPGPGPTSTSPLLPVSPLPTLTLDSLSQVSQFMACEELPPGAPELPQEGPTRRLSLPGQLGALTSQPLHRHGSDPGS
# Chain of Nuclear receptor ROR-gamma (Homo sapiens) (P51449 whole entry, looked up): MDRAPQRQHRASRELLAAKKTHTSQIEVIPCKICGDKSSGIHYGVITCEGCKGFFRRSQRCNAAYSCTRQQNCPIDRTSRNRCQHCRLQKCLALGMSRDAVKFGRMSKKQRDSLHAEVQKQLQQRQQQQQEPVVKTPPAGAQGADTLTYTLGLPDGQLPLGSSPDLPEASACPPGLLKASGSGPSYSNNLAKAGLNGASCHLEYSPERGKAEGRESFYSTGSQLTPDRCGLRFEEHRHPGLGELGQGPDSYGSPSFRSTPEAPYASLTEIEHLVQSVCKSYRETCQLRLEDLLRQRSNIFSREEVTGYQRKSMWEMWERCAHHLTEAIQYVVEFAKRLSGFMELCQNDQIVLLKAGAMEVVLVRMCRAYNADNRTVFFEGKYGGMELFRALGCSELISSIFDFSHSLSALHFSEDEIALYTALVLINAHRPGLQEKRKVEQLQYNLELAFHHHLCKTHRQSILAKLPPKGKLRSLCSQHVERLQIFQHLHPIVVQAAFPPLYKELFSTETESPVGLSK
compound,measurement,setting,value
O=C(O)c1cc(N=Nc2ccc([N+](=O)[O-])cc2)ccc1O,Potency,[1],inactive
same,Potency,[2],inactive
same,Potency,[3],inactive
same,Potency,[4],inactive
same,Potency,[5],inactive
same,outcome,[6],inactive
same,outcome,[7],inactive
same,outcome,[8],inactive
same,outcome,[9],inactive
same,activation,[10],-18.2%
same,Potency,[11],10 µM (active)
same,activity change % (negative = inhibition),[12],12.8%
same,Potency,[13],inactive
same,activation,[14],-5.24%
same,activation,[15],-2.01%
same,Potency,[16],37.6 µM (active)
same,Potency,[17],inactive
same,Potency,[18],4.47 µM (active)
same,max response,[19],-12.2%
same,Potency,[20],inactive
